In the library only some 9.5% were active in any assay of this set; here they are far more common.
SARS PLpro yeast: qHTS of Yeast-based Assay for SARS-CoV PLP; S. cerevisiae expressing SARS-CoV PLpro, growth rescue; Potency, µM (series often up to 32.9 µM), most hits filed as activators; actives 0.19% (n = 330,000); note: nearly all actives have a fitted effect of over 55% in size
Pf growth 48h: Primary qHTS for delayed death inhibitors of the malarial parasite plastid, 48 hour incubation. P. falciparum luciferase growth in erythrocytes, 48 h. Potency, µM (series often up to 28.7 µM), hits mostly inhibitors. actives 5.9% (n = 310,000). AID 504832, 2011; active = well fitted inhibition curve with a large enough effect; inconclusive = small, poorly fitted or top-dose-only effect, or another doubt; inactive = no such curve, though single readings can be large or run the other way
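Erythrocytes infected with P. falciparum carrying an integrated firefly luciferase reporter (2% hematocrit, 0.1% parasitemia final) were exposed to compounds in RPMI 1640 with 0.5% Albumax at 37 C, 5% CO2. Growth inhibition was scored as reduced luminescence.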
RE007 growth inh: qHTS Assay for Inhibitors of the HIV-1 protein Vpr. S. pombe RE007 Vpr strain, BacTiter-Glo ATP luminescence, 24 h. Potency, µM (titrated, usually from 92.2 µM), actives largely listed as inhibitors. actives 0.21% (n = 360,000). AID 651644, 2012; active = well fitted falling curve with a large enough effect; inconclusive = small, poorly fitted or top-dose-only effect; inactive = no such curve, though single readings can be large or run the other way; note: nearly all actives have a fitted effect of over 50% in size
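Fission yeast strain RE007, carrying one chromosomally integrated HIV-1 vpr copy, was seeded at OD 0.01 in PMG+AL medium with 23 nL pinned compound. After 24 h at 30 °C and 99% humidity, viability was read by BacTiter-Glo luminescence.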
Pf growth 96h: Primary qHTS for delayed death inhibitors of the malarial parasite plastid, 96 hour incubation. actives 6.9% (n = 320,000). P. falciparum luciferase reporter growth, 96 h. Potency, µM (highest dose often 28.7 µM), most hits filed as inhibitors; active = well fitted inhibition curve with a large enough effect; inconclusive = small, poorly fitted or top-dose-only effect, or another doubt; inactive = no such curve, though single readings can be large or run the other way
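Luminescence readout: decreased luciferase signal marks inhibited growth of reporter-expressing P. falciparum in infected red cells (2% hematocrit, 0.05% parasitemia final), exposed to compound two generations (96 h, 37 C, 5% CO2).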
NS1 inh: qHTS Assay for Inhibitors of Influenza NS1 Protein Function. Potency, µM (titrated, usually from 46.1 µM). actives 0.4% (n = 270,000). AID 2326, 2010; note: actives are rising curves; nearly all actives have a fitted effect of over 50% in size
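In this qHTS, NS1 from influenza A is expressed in budding yeast, where it slows growth. Cells are switched from glucose to 2% galactose medium (pH 6.0, -URA), treated with compound, and growth recovery is read at OD600.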
Of the large screens only hits and unclear results are named; the others gave an inactive call. Unless noted, calls come from the whole dose curve.

Cc1cc(NC(=O)CSc2nnc(C(F)(F)F)n2C)no1	none (no result: Pf growth 48h, Pf growth 96h, NS1 inh)
COc1ccc(-c2c(C)nn3c(N)c(C#N)cnc23)cc1OC	Pf growth 48h 0.415µM, Pf growth 96h 0.329µM
CC1CC(C)CN(CCOc2cccc(Cl)c2Cl)C1 (stereo unspecified)	Pf growth 48h inconclusive
Cc1cc2cc(CN(Cc3nnnn3C3CCCCC3)CC3CCCO3)c(=O)[nH]c2cc1C (stereo unspecified)	Pf growth 48h 8.3µM
S=c1[nH]ncn2c1cc1oc3ccccc3c12	none (no result: NS1 inh)
COc1cc(C(C(=O)NC2CCCCC2)N(Cc2cccs2)C(=O)Cc2c[nH]c3ccccc23)cc(OC)c1OC (stereo unspecified)	Pf growth 48h 9.3µM, Pf growth 96h 8.3µM
Cc1ccc(CNC(=O)c2ccc(N3CCC4(CC3)CC(c3cccc(Br)c3)=NO4)c(NC(=O)c3ccc(Br)cc3)c2)cc1	none (no result: Pf growth 48h, Pf growth 96h, NS1 inh)
COc1ccc(S(=O)(=O)N2CCCCCC2)cc1C(=O)N(C)CCOc1ccc(Cl)cc1	Pf growth 48h 13µM, Pf growth 96h inconclusive (no result: NS1 inh)
O=S1(=O)NC(=NCC(c2ccco2)N2CCCCC2)c2ccccc21 (stereo unspecified)	Pf growth 48h inconclusive, Pf growth 96h 13µM
COc1ccc(NC(=O)C2CCN(S(C)(=O)=O)CC2)cc1	none (no result: Pf growth 96h)
COc1ccc(NC(=O)CN2C(=O)COc3ccc(S(=O)(=O)N4CCCCCC4)cc32)cc1	Pf growth 96h 10µM
COc1ccc(S(=O)(=O)N2CCCC2C(=O)NCc2ccccc2Cl)cc1 (stereo unspecified)	none
COc1ccc(N2CCn3c2nc2c3c(=O)n(CCCc3ccccc3)c(=O)n2C)c(OC)c1	Pf growth 48h inconclusive, Pf growth 96h inconclusive
Cc1ccc(N2C(=O)C3CC(c4ccccc4)=C4C5C=CC(C6C(=O)N(c7ccc(C)cc7)C(=O)C56)C4C3C2=O)cc1 (stereo unspecified)	Pf growth 48h 13.1µM, Pf growth 96h inconclusive
COC(=O)Cc1c[nH]c2cccc(OCC(O)CN(Cc3ccc([N+](=O)[O-])cc3)C(C)(C)C)c12 (stereo unspecified)	Pf growth 48h 9.28µM, Pf growth 96h 3.29µM
Cc1ccc(NC(=S)/N=C(\N)Nc2nc(C)c3cc(C)ccc3n2)c(C)c1	SARS PLpro yeast inconclusive, Pf growth 48h inconclusive, Pf growth 96h inconclusive (no result: RE007 growth inh)
CCN(CC)CCCN1CC(=O)N2[C@@H](Cc3c([nH]c4ccccc34)C2(C)C)C1=O	none
Cc1ccc(-n2ncc(Br)c(Br)c2=O)cc1	RE007 growth inh 15.8µM
Cc1ccc(NC(=O)[C@@H]2CCCN2C(=O)c2cccs2)cc1S(=O)(=O)N1CCCCC1	Pf growth 48h inconclusive, Pf growth 96h inconclusive (no result: NS1 inh)
C/C(N)=C(/C#N)C(=O)CSc1nc2scc(-c3ccccc3)c2c(=O)n1C	Pf growth 48h inconclusive, Pf growth 96h inconclusive (no result: NS1 inh)
C#CCOCCOCCOCCNc1nc(N2CCN(C(=O)[C@H](CCCCN)n3cc(CC(C)O)nn3)CC2)nc(N2CCN(C(=O)[C@H](Cc3ccc(O)cc3)n3cc(CCO)nn3)CC2)n1 (stereo partly specified)	none (no result: SARS PLpro yeast, Pf growth 48h, Pf growth 96h, NS1 inh)
COc1ccc(/[N+]([O-])=C/c2ccoc2)cc1	none (no result: NS1 inh)
CC(C)(CCc1nc2ccccc2[nH]1)C(=O)O	none (no result: SARS PLpro yeast, Pf growth 48h, RE007 growth inh, Pf growth 96h)
CC(=O)N1CCN(c2ccc(Nc3ncnc4c3oc3ccccc34)cc2)CC1	Pf growth 96h inconclusive, NS1 inh inconclusive
NS(=O)(=O)c1ccc(N=Nc2c(O)c(C(=O)O)cc3ccccc23)cc1	Pf growth 48h inconclusive, Pf growth 96h 10µM (no result: RE007 growth inh)
CC(=O)NC12CC3CC(C1)CC(C(=O)N1CCN(S(=O)(=O)c4ccc(C(C)C)cc4)CC1)(C3)C2	Pf growth 96h 12µM (no result: NS1 inh)
O=C(NCCCc1ccc(F)cc1)C1CCC(=O)N(CCCN2CCCC2=O)C1 (stereo unspecified)	none
CSc1ncccc1C(=O)OCC(=O)NC(C)CCc1ccccc1 (stereo unspecified)	none (no result: Pf growth 48h, Pf growth 96h, NS1 inh)
Cc1ccc(-n2nc3c(=O)n(CCCC(=O)N4CCC(C(N)=O)CC4)nc(C)c3c2C)cc1	Pf growth 48h 10µM, Pf growth 96h inconclusive
CC(=O)OC1(C(C)=O)CCC2C3CC(Cl)C4=CC(=O)CCC4(C)C3CCC21C (stereo unspecified)	none (no result: SARS PLpro yeast, Pf growth 48h, Pf growth 96h, NS1 inh)
Cc1ccc(CCNC(=O)C(C)n2nc(C)c3c(C)n(-c4ccccc4)nc3c2=O)cc1 (stereo unspecified)	Pf growth 96h inconclusive
C=CCn1c2ccccc2c2nnc(SCCCn3c(=O)[nH]c4ccccc43)nc21	Pf growth 48h 13µM
Cc1ccc(OC(C)C(=O)Nc2cccc(S(=O)(=O)N3CCCCCC3)c2)cc1 (stereo unspecified)	none (no result: SARS PLpro yeast, Pf growth 48h, Pf growth 96h, NS1 inh)
Cc1ccc(CN2C(=O)C(CC(C)C)Nc3ncnc(N4CCOCC4)c32)cc1 (stereo unspecified)	none (no result: Pf growth 48h, Pf growth 96h, NS1 inh)
O=C(COC(=O)c1cccc([N+](=O)[O-])c1)Nc1ncc(Br)s1	none (no result: Pf growth 48h, Pf growth 96h, NS1 inh)
CCCc1nc2ccccc2c(=O)n1/N=C/c1ccccc1O	Pf growth 48h 11.7µM (no result: Pf growth 96h)
Cc1onc(-c2ccccc2)c1CNC(=O)Nc1cccc(Cl)c1	Pf growth 96h 9.28µM
OCCNc1nc(Nc2cccc(O)c2)nc2ccccc12	Pf growth 48h 2.33µM, Pf growth 96h 0.104µM
Cn1c(NCCN2CCCC2)nc2cc(-c3ccsc3)sc2c1=O	none (no result: SARS PLpro yeast, Pf growth 48h, Pf growth 96h, NS1 inh)
Cc1cc(N/N=C/c2ccc(F)cc2)nc(-n2nc(C)cc2C)n1	Pf growth 48h 0.33µM, Pf growth 96h 1µM
COc1ccc(C(=O)OC(C(=O)c2ccc(C)cc2)c2ccccc2)cc1 (stereo unspecified)	Pf growth 48h inconclusive
CC(CNC(=O)C1CCCN(S(=O)(=O)N2CCOCC2)C1)c1ccccc1 (stereo unspecified)	Pf growth 48h inconclusive, Pf growth 96h inconclusive (no result: SARS PLpro yeast)
C/C(=N\NC(=O)c1ccco1)c1ccc(-c2ccccc2)cc1	Pf growth 48h inconclusive, Pf growth 96h inconclusive
CN(CC(=O)Nc1ccc(Cl)cc1)C(=O)Cc1c(F)cccc1Cl	Pf growth 96h 12µM
O=C(CN1CCOCC1)NNC(=S)Nc1ccccc1	Pf growth 96h 13.1µM
CCN(CCCNC(=O)c1cc2c(-c3cccc(OC)c3)nn(C)c2s1)Cc1ccccc1	Pf growth 48h 2.33µM
CCC(=O)N1CCN(c2cc3c(cc2F)c(=O)c(C(=O)O)cn3CC)CC1	none (no result: SARS PLpro yeast, Pf growth 48h, Pf growth 96h)
CCN(CC)C(=O)Cn1cc(SCC(=O)NC2CCCCC2)c2ccccc21	none (no result: SARS PLpro yeast, Pf growth 48h, Pf growth 96h, NS1 inh)
COc1ccc(S(=O)(=O)N2CCCC2CNC(=O)C(=O)NCc2ccccc2Cl)cc1 (stereo unspecified)	Pf growth 48h inconclusive, Pf growth 96h 9.28µM (no result: NS1 inh)
CCCCCC(=O)Nc1ccc(S(=O)(=O)Nc2nccnc2OC)cc1	Pf growth 96h 2.33µM
COc1ccc(S(=O)(=O)N2CCCCCC2)cc1C(=O)NCc1ccc(C)cc1	Pf growth 48h 15µM, Pf growth 96h 12µM (no result: NS1 inh)
CN(C)CCCn1c(N)c(S(=O)(=O)c2ccccc2)c2nc3ccccc3nc21	none
O=C(CSc1nc2ccc(S(=O)(=O)N3CCOCC3)cc2[nH]1)N1CCOCC1	Pf growth 96h 1.9µM (no result: Pf growth 48h)
O=C(O)C1CCC(=O)N1Cc1ccccc1Cl (stereo unspecified)	Pf growth 96h 10µM
O=S(=O)(Nc1c(S(=O)(=O)c2ccccc2)c2nc3ccccc3nc2n1C1CCCCC1)c1ccccc1	Pf growth 48h 3.7µM, RE007 growth inh inconclusive, Pf growth 96h 9.3µM
COc1ccc(/C=N/Nc2cc(C)nc(-n3nc(C)cc3C)n2)c(OC)c1	Pf growth 48h 1.5µM, RE007 growth inh inconclusive, Pf growth 96h 0.33µM
CC1(OC(=O)CCc2ccccc2)C(=O)C=C2C=C(c3ccc(C#N)cc3)N(CCc3c[nH]c4ccccc34)C=C2C1=O (stereo unspecified)	Pf growth 48h 12µM, Pf growth 96h inconclusive

High-throughput results: PubChem, National Center for Advancing Translational Sciences (NCATS)
